Experimental data from PubChem BioAssay AID457 (Sanford-Burnham Center for Chemical Genomics, 2006).
Screen size: about 10,000 compounds; about 20 (0.2%) were called active. No rule for the calls is given here. The list is a sample of the results.

Experiment: enhancers of VCAM-1 display on endothelial cells, imaging, high-content imaging, pooled HUVEC, TNFa stimulus (AID 457)
Conditions: TNFa-induced VCAM-1 immunofluorescence imaging; concentration not given here

augmentation, inactive:
CC(C)Oc1cc2oc(=O)c3c(c2cc1Cl)CCC3, O=C(CSc1nc2ccccc2s1)N1CCN(C(=O)c2ccco2)CC1, CCOc1ccccc1N1CCN(S(=O)(=O)c2cccc3nsnc23)CC1, Cn1c(=O)c2c(nc(NCc3ccccc3)n2CCCc2ccccc2)n(C)c1=O, CCOC(=O)c1[nH]c(CSc2nnc(-c3ccc(OC)cc3)o2)c(C(=O)OCC)c1C, O=C(Nc1cnn(C23CC4CC(CC(C4)C2)C3)c1)c1cnn2c(C(F)(F)F)cc(-c3ccco3)nc12, Cc1noc(C)c1CSc1ccccc1C(=O)N1CCN(c2ccccc2)CC1, CCn1cc(C2=NCC(C)O2)c2ccccc21 (configuration not stated), CCC(=O)N1CCc2cc(Br)cc(S(=O)(=O)C3(C(=O)OC)CC3)c21, COc1ccc(Cl)cc1NC(=O)CCN1CCN(c2ccccc2C)CC1, COC(=O)c1ccc2ncccc2c1, Cc1cccc(C2CC(c3ccccc3)Nc3nc(N)nn32)c1 (configuration not stated), O=C(NCCCN1CCCC1=O)c1cncc(Br)c1, Cc1ccccc1-c1noc(N)c1C#N, COc1ccccc1-c1nnc(SCC(=O)NC2CCCCC2)o1, O=C(CSc1nnnn1-c1ccccc1Cl)Nc1ccc2c(c1)OCCO2, O=C(CCNC(=O)c1ccc(Br)o1)NC1CCCC1, N#Cc1cnn(Cc2ccc(Cl)cc2)c1N, COc1ccc(N2CCN(C(=O)CSc3ccccc3)CC2)cc1, Cc1csc(NC(=O)c2cccc(S(=O)(=O)N3CCCCC3)c2)n1, COCc1[nH]nc2c1C(c1cc(OC)c(O)c(OC)c1)C(C#N)=C(N)O2 (configuration not stated), Cc1cc(NC(=O)CCC(=O)N(c2cccnc2)C(C(=O)NC2CCCC2)c2ccccc2F)no1 (configuration not stated), CN(C)c1ccc(CNn2cnnc2)cc1, O=C(NC1CC2CCC1C2)c1ccc(CN2CCOCC2)cc1 (configuration not stated), CCOc1ccc2nc(NC(=O)CSc3nc4ccccc4c(=O)n3Cc3ccco3)sc2c1, c1ccc(-n2ncc3c(N4CCCCC4)ncnc32)cc1, CCOc1ccccc1C(=O)NCC(=O)OCC(=O)N1C(C)CCCC1C (configuration not stated), Cc1nc2oc3c(NCc4ccccn4)ncnc3c2c2c1COC(C)(C)C2, O=C(c1ccc(NS(=O)(=O)c2cccs2)cc1)N1CCCCC1, COCCNC(=O)c1ccc2c(c1)nc(C)n2-c1cccc(F)c1, O=C(c1ccc(Cl)cc1)N(Cc1cccs1)C1CCS(=O)(=O)C1 (configuration not stated), CN(C(=O)c1c(Cl)nc2sccn12)C1CCCCC1
